Screen size: about 300,000 compounds; about 5,200 (1.7%) were called active. The list comes from a sample in which actives are over-represented; it also holds similar structures and randomly drawn compounds. A number with no mark means an inactive call.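 The calls were made as follows: active = mean replicate activation of at least 50% with a set share of replicates each reaching 50%; inconclusive = only one of those two conditions met; inactive = mean below 50% and too few replicates reaching it.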

The test in a line: HSF-1 response element luciferase induction – NIH3T3-HGL cells, MG132 stress, luminescence, single point, primary screen (AID 504408).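 Also: 0% = median of the neutral control wells and 100% = twice that signal.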 The conditions noted are these: NIH3T3-HGL HSF-1 luciferase reporter, MG132, 8 h; at 9 µM; active compounds read high; 100% = twice DMSO control signal.
As for `CC1CCC(NC(=O)C2c3ccccc3C(=O)N2Cc2ccc3c(c2)OCO3)CC1` (stereo unspecified), the activation is -8.55%.

Turning to `CCCCn1c(N)c(N(CC)C(=O)c2ccc(N(C)S(=O)(=O)c3ccc(C)cc3)cc2)c(=O)[nH]c1=O`, the activation is -9.17%. For the molecule `COc1cccc2sc(Nc3nc(C)c(C(C)=O)s3)nc12`, the activation was -3.69%. With `CCCCn1c(N)c(N(CC(C)C)C(=O)c2cccc(S(=O)(=O)N3CCN(C(C)=O)CC3)c2)c(=O)[nH]c1=O` the figure was -4.85%; with `Cc1ccccc1Nc1nnc(C)c(=O)[nH]1`, 54.6% (active). With `COc1ccc(-c2cc(C(=O)NCCCn3ccnc3)no2)cc1` the figure was -2.3%. The value for `CC(=C/c1ccccc1)/C=N/NC(=O)c1cc(C)oc1C` was 32%.

As for `O=C(NCCc1ccccc1)c1ccc2c(c1)N(Cc1ccccc1)CCS2`, the activation is 82.5% (active). With `COc1ccccc1NC(=O)COC(=O)c1ccccc1SCC(=O)N1CCCC1` the figure was -2.69%; with `COCCn1c(SCC(=O)Nc2cc(Cl)ccc2OC)nc2c(c1=O)SC(C)C2` (stereo unspecified), -0.138%; with `COc1cc2ccccc2cc1C(=O)N1CCOCC1`, -5.8%. With `O=C(Nc1ccc(Cl)cn1)Nc1cccs1` the figure was 69.7% (active); with `Cc1ccc2nc(SCC(=O)N3CCN(c4ccccc4)CC3)nc(=O)n2c1`, -13.7%.

On to `Cn1c(=O)c([N+](=O)[O-])c(Oc2ccccc2)c2ccccc21`, for which the activation is 6.27%. The value for `Cc1csc(NC(=O)c2ccc(-c3ccc(Cl)cc3Cl)o2)n1` was 3.06%. The value for `Cc1cccc(C(C)C)c1NC(=O)COC(=O)C1CC(=O)N(Cc2ccccc2)C1` (stereo unspecified) was 4.94%; that for `Cc1ccccc1NC(=O)C(C)OC(=O)CCC(=O)N(CC(C)C)c1c(N)n(CC(C)C)c(=O)[nH]c1=O` (stereo unspecified) was -9.04%; that for `S=C(c1ccc(-c2ccccc2)o1)N1CCCCC1` was 63.6% (active).

Regarding `CC(=NCc1ccco1)c1c(C(F)(F)F)[nH]n(-c2nc3ccccc3s2)c1=O`, the activation is -45.7%. The value for `CCOC(=O)N1CCN(C(=O)c2ccc3c(c2)N(Cc2ccc(C)cc2)CCS3)CC1` was 9.82%; that for `Cc1cccc(NC(=O)c2ccc([N+](=O)[O-])o2)c1` was 56.4% (active); that for `Cc1cc(C)cc(NC(=O)C2CCN(c3nc(C)cc(C)n3)CC2)c1` was 11%.

Regarding `O=C(CCN1C(=O)C2CCCCC2C1=O)Nc1ccc(OC(F)F)cc1` (stereo unspecified), the activation was 20.6%. The value for `Cc1nnc(N/N=C/c2ccccn2)[nH]c1=O` was -18.5%. With `Cc1ccc(-c2nn(-c3ccccc3)cc2C(=O)NCCCN2CCCC2=O)cc1`, the activation was -4.32%. As for `Cc1cc(C)c(C)c(S(=O)(=O)Nc2cccnc2)c1C`, the activation is -8.55%. The value for `Cc1sc2ncnc(N3CCC(C(=O)Nc4nc5ccc(Cl)cc5s4)CC3)c2c1C` was 8.18%. `CCCc1cc(=O)[nH]c2nnc(SCC(=O)Nc3nnc(SCC)s3)n12`: the activation was -4.43%.

Turning to `Cc1cccc(OC(=O)c2sc3ncn(C)c(=O)c3c2C)c1`, the activation is 17.3%. The value for `Cn1cccc1C(=O)OCC(=O)c1ccc(Br)s1` was -97.9%; that for `O=C(NCCCN1CCCC1=O)c1ccc(S(=O)(=O)Nc2ccccc2)cc1` was 16.8%. For the molecule `CC(=O)c1ccc(NC(=O)c2ccc3c(Cl)c4c(nc3c2)CCCC4)cc1`, the activation is 105% (active). For `Cc1ccc(NC(=O)c2csc3c2CCCC3)cc1`, the activation is 59.9% (active). With `CCOC(=O)CNC(=O)CSc1nnc(COc2ccc(Cl)cc2)n1CC`, the activation was 52.7% (active). `Cc1ccc2cc(C)c(N3CCN(c4ccc(F)cc4)CC3)nc2c1`: the activation is 5.08%. Regarding `CCOC(=O)C1=C(CN2CCc3ccccc32)NC(=O)NC1c1cccc([N+](=O)[O-])c1` (stereo unspecified), the activation was 39.3%. The value for `COc1cc(OC)cc(C(=O)NNC(=O)CNC(=O)c2ccc(Br)o2)c1` was 12%; that for `Cc1ccc(S(=O)(=O)N2CCN(C(=O)Cc3sc(C)nc3-c3ccc(F)cc3)CC2)c(C)c1` was 5.21%; that for `CN(Cc1c(F)cccc1Cl)C(=O)CNC(=O)c1ccc2c(c1)OCO2` was -4.62%. The value for `COc1ccc(C2CC(c3cccs3)=NN2c2ccc(F)cc2)cc1OC` (stereo unspecified) was 22.9%. The value for `Cc1ccc(C(=O)CN2C(=O)NC3(CCc4ccccc43)C2=O)c(C)c1` (stereo unspecified) was 0.629%; that for `Cc1nn(-c2ccccc2)c(Cl)c1/C=N/NC(=O)c1nn(C)cc1[N+](=O)[O-]` was 125% (active); that for `CN(CC(=O)Nc1cccc(F)c1)C(=O)C1CC(=O)N(CCc2ccccc2)C1` (stereo unspecified) was -1.17%. For the molecule `CCN1CCN(C(=O)N(Cc2ccc(Cl)cc2)S(=O)(=O)c2ccc(C)cc2)CC1`, the activation was 0.289%. For `CCC(c1nnnn1Cc1ccccc1)N(Cc1cc2cc(OC)ccc2[nH]c1=O)CC1CCCO1` (stereo unspecified), the activation was 17.4%. With `CCN(C(=O)CSc1nnnn1-c1ccccc1OC)C1CCS(=O)(=O)C1` (stereo unspecified) the figure was 26%. With `Cc1ccccc1NC(=O)COc1cccc2c1CCNC2=O` the figure was -1.52%; with `Cc1ccccc1N1CC(C(=O)Nc2ccc(S(=O)(=O)N3CCCC3)cc2)CC1=O` (stereo unspecified), 9.12%. The value for `CC(OC(=O)CNC(=O)c1cccc(F)c1)C(=O)NC1CCCCC1C` (stereo unspecified) was -3.7%; that for `COc1ccc2c(Cl)c(C(=O)NCc3ccco3)sc2c1` was 59.8% (active).

Turning to `CCCCN(C(=O)c1ccc(C)o1)c1c(N)n(CCCC)c(=O)[nH]c1=O`, the activation is 12.2%. With `Cc1ccc(N(Cc2ccc(C(=O)Nc3ccccc3C(=O)NCc3ccco3)cc2)S(C)(=O)=O)cc1C` the figure was 87.4% (active); with `CC1CCN(c2ccc(-c3ccc(NC(=O)c4ccco4)cc3)nn2)CC1`, -39.2%.

`O=C(CCN1C(=O)c2ccccc2C1=O)Nc1cccc(F)c1`: the activation is -4.05%. The value for `CCCCN(C(=O)c1ccc(S(=O)(=O)N2CCOCC2)cc1)C1CCS(=O)(=O)C1` (stereo unspecified) was -15%. With `Cc1ccc(S(=O)(=O)CCC(=O)Nc2nnc(CC(C)C)s2)cc1` the figure was 16.5%.

These data come from PubChem BioAssay AID504408 (Broad Institute, 2011).
